# Assay outcomes deposited in PubChem BioAssay by National Center for Advancing Translational Sciences (NCATS).
# The list is not random: actives were taken first. Their share in the collection is about 21%.
# SARS PLpro yeast: SARS-CoV PLP inhibition in yeast. AID 485353. S. cerevisiae expressing SARS-CoV PLpro, growth rescue. Potency, µM (highest dose often 32.9 µM), for inactives: top-dose activity, positive = growth rescue, hits mostly activators. actives 0.19% (n = 330,000); also: potency is read from the fitted curve at half-maximal effect; 0% is about no effect; nearly all actives have a fitted effect of over 55% in size
# Cycloheximide cs: counter-screen for Shiga toxin inhibitors: cycloheximide protein synthesis inhibition; cell reporter, cycloheximide protein synthesis inhibition counterscreen; actives 12% (n = 300,000); AID 2314; max response, %; in the data active = max response mostly above about 13%, no sharp cut-off; inactive = mostly below about 14%; also: read at 38.3 µM for the half of the compounds with a filed dose; 0% is about no effect
# Pf growth 48h: inhibits P. falciparum growth in the first generation, 48 h. Potency, µM (top dose mostly 28.7 µM), for inactives: at the highest dose activity change, negative = inhibition, most hits filed as inhibitors. AID 504832. P. falciparum luciferase growth in erythrocytes, 48 h. actives 5.9% (n = 310,000); active = well fitted inhibition curve with a large enough effect; inconclusive = small, poorly fitted or top-dose-only effect, or another doubt; inactive = no such curve, though single readings can be large or run the other way; also: potency is read from the fitted curve at half-maximal effect; % is scaled to controls: 0 for no effect and ±100 for the full control effect
#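 In quantitative HTS format, infected erythrocytes bearing luciferase-reporter parasites were treated for a single generation at 37 C. Luminescence after adding detection reagent served as the growth measure.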
# Pf growth 96h: P. falciparum growth inhibition at 96 hours | P. falciparum luciferase reporter growth, 96 h | Potency, µM (highest dose often 28.7 µM), for the others: at the top dose activity change, negative = inhibition, actives largely listed as inhibitors | actives 6.9% (n = 320,000); active = well fitted inhibition curve with a large enough effect; inconclusive = small, poorly fitted or top-dose-only effect, or another doubt; inactive = no such curve, though single readings can be large or run the other way; also: potency is read from the fitted curve at half-maximal effect; % is scaled to controls: 0 for no effect and ±100 for the full control effect
#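 Luminescence readout: decreased luciferase signal marks inhibited growth of reporter-expressing P. falciparum in infected red cells (2% hematocrit, 0.05% parasitemia final), exposed to compound two generations (96 h, 37 C, 5% CO2).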
# Shiga toxin inh: blocks Shiga toxin action in Vero cells. Vero cells, Shiga toxin protein synthesis inhibition reporter. inhibition, % at 38.7 µM. actives 9.2% (n = 290,000); in the data active = inhibition mostly above about 28%, no sharp cut-off; inactive = mostly below about 43%; also: 0% is about no effect
# NS1 function inh: inhibitors of influenza NS1 protein function; Potency, µM (titrated, usually from 46.1 µM), without a hit: at the highest dose activity, positive = more growth; actives 0.4% (n = 270,000); also: potency is read from the fitted curve at half-maximal effect; actives are rising curves; nearly all actives have a fitted effect of over 50% in size
#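 S. cerevisiae expressing influenza A NS1, grown in glucose, washed, then diluted 1:100 into pH 6.0 -URA galactose medium with 23 nl compound. Growth recovery read as OD600; NS1-free strain serves as control.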
# Starred values were filed as active, the others as inactive; i = inactive; ? = inconclusive; nt = no result shown; + = active, no number; [ ] = remark or other dose. Unless noted, calls follow the shape of the full dose curve.
SMILES,SARS PLpro yeast,Cycloheximide cs,Pf growth 48h,Pf growth 96h,Shiga toxin inh,NS1 function inh
Cn1c(=O)c2ncn(CC(=O)NCCOCc3ccccc3Cl)c2n(C)c1=O,4%,-2,-7%,-10%,2,5%
Cc1cc(NC(=O)CN(C)CC(=O)Nc2ccc(Cl)cc2)no1,-3%,nt,nt,nt,nt,nt
Cc1ccc(C(=O)c2cncc(Br)c2)cc1,-3%,22*,7%,-21%,41,-2%
Cc1ccc2occ(CN3CCN(c4ccccc4)CC3)c(=O)c2c1,0%,3,5%,26%,8,-9%
COC(=O)c1[nH]c2ccc(Cl)cc2c1NC(=O)CN1CCc2cc(OC)c(OC)cc2C1,1%,-2,?,nt,46,8%
CC(C)C(=O)Nc1cccc(-c2cn3ccsc3n2)c1,0%,15,45%,6%,15,-3%
O=C(CN1C(=O)CCC1=O)Nc1nc(-c2ccc(Cl)s2)cs1,15%,7,35%,9%,28,2%
COC(=O)[C@@]12CCCCN1[C@H](c1ccc(-c3ccc(C(C)=O)cc3)cc1)[C@H]1C(=O)N(C)C(=O)[C@H]12,9%,nt,?,-8%,nt,nt
O=C1OC(c2ccccc2)=N/C1=C\N1CCCCC1,-7%,42*,106%,425%,61*,-46%
Nc1ccc(CCc2nc3ccccc3o2)cc1,-5%,28*,166%,?,64,-11%
CCOc1ccc(S(=O)(=O)Oc2ccc3ccccc3c2)cc1,-6%,29*,45%,-2%,43*,-15%
O=C(C[n+]1cc(-c2ccc(F)cc2)n2c1CCC2)Nc1nc(-c2ccc(F)cc2)cs1,-2%,-1,?,?,14,-6%
COc1ccc(N(/N=C2\Sc3ccccc3C2=O)C(C)=O)cc1,-7%,60*,?,?,+,nt
O=C(CSc1ccccc1)N1CCN(C(=O)c2ccco2)CC1,0%,8,-1%,-20%,-4,0%
COc1ccc(-c2oc3ncnc(NCCN4CCOCC4)c3c2-c2ccc(OC)cc2)cc1,0%,-1,nt,?,-23,-147%
CCOC(=O)COn1c(=O)c(-c2cccs2)[n+]([O-])c2ccccc21,-2%,33*,42%,?,30,-145%
CN(/C=C/C(=C\C=[N+](C)c1ccccc1)OCCCS(=O)(=O)[O-])c1ccccc1,-1%,1,24%,74%,-1,3%
CCOC(=O)CN(C(=O)CSc1nnc(CNc2ccc(F)cc2)n1CC)c1ccc(F)cc1,4%,-1,?,nt,19,14%
CNC(=O)CCN(Cc1ccco1)S(=O)(=O)c1ccc(OC)c(OC)c1,1%,1,35%,30%,-3,-4%
COC(=O)[C@@]12CCCCN1[C@H](c1ccc(-c3cc(C(C)=O)cs3)c(OC)c1)[C@H]1C(=O)N(C)C(=O)[C@H]12,-1%,nt,4.1µM*,?,nt,nt
Cc1cccc(NC(=O)c2ccccc2O)c1C,-37%,34*,?,?,49*,-73%
O=C(Nc1ccc(NC(=O)c2ccccn2)cc1)C(=O)Nc1ccc2c(c1)OCCO2,0%,8,46%,?,62,nt
CCOC(=O)CN1C(=O)S/C(=C/c2cc(C)n(-c3ccccn3)c2C)C1=O,0%,59*,nt,-57%,69*,10%
O=C(CCc1nnc2ccc(N3CCCC3)nn12)Nc1cc(F)ccc1F,-5%,-9,10%,18%,1,10%
O=C(Cc1cccs1)Nc1cc(S(=O)(=O)N2CCCCC2)ccc1Cl,1%,nt,?,?,nt,nt
SMILES,SARS PLpro yeast,Cycloheximide cs,Pf growth 48h,Pf growth 96h,Shiga toxin inh,NS1 function inh
Cc1ccc(NC(=O)C(=O)NCCN2CCN(Cc3ccc([N+](=O)[O-])cc3)CC2)cc1,8%,2,13%,0.47µM*,-11,5%
Cc1ccc(S(=O)(=O)N2CCN(C(=O)c3ccc(N4CCCCC4)c([N+](=O)[O-])c3)CC2)cc1,4%,11,?,10µM*,-8,7%
O=C(CN(c1ccccc1)S(=O)(=O)c1ccccc1)Nc1ccccc1C(=O)NCc1ccco1,14%,10,0%,157%,22,-10%
CCOc1ccc(N(CC)C(=O)c2cn(CC)c(=O)c3cc(OC)c(OC)cc23)cc1,0%,-4,nt,-3%,-8,8%
CCOc1ccccc1NC(=O)N1CCCc2ccccc21,4%,12,2%,145%,33,-10%
COc1ccc(/C=C/C(=O)N2CCN(c3ccccn3)CC2)cc1OC,-1%,-3,-6%,12µM*,2,-15%
CSc1nc(C)c(C(=O)C[n+]2ccccc2)cc1C#N,0%,-2,?,-6%,-2,1%
O=C(NCCc1cccs1)C12CN(Cc3ccccc3)CC1C(c1cccc([N+](=O)[O-])c1)=NO2 (configuration not stated),-13%,6,8.3µM*,?,17,-6%
O=C(COc1cccc(C(F)(F)F)c1)NCC(c1ccco1)N1CCCCC1 (configuration not stated),0%,nt,15µM*,?,nt,nt
CC(=O)c1ccc(N(C(=O)Cc2c[nH]c3ccccc23)C(C(=O)NC2CCCCC2)c2cccs2)cc1 (configuration not stated),4%,36,3.7µM*,29%,30,1%
[O-][n+]1onc2c1CCC(=N/O)/C2=N\Nc1ccccc1,2%,19*,7.4µM*,4.7µM*,55,9%
Cc1ccc(S(=O)(=O)N(Cc2ccccc2)c2ccccc2C(=O)NCc2ccco2)cc1,-21%,25*,10µM*,5.9µM*,31,-45%
Cc1ccc(C(=O)N/C(=C\c2cccs2)C(=O)NCC2CCCO2)cc1C (configuration not stated),?,-1,0%,-11%,7,16%
O=[N+]([O-])c1ccc(OCCn2cnc3ccccc32)cc1,-2%,-3,?,8%,-6,nt
CC1C(=O)N2CCCc3cc(S(=O)(=O)N4CCN(c5ccc(F)cc5)CC4)cc1c32 (configuration not stated),5%,-2,-15%,1%,-7,7%
Cc1ccc(-c2nc3ccccc3c(C(=O)NCc3cccs3)c2C)cc1,-25%,3,nt,?,-7,-65%
O=C1CCC/C(=N/Nc2ccc(Cl)cc2)C1,-1%,29*,?,12µM*,67*,nt
Cc1ccc(NC(=O)Cn2c(/C=C/c3ccccc3)nc3ccccc32)cc1C,-26%,18*,?,-84%,19,-6%
C=CCn1c(O)c(N=NC(=S)Nc2ccc(OC)cc2)c2ccccc21,8%,-5,10µM*,0%,-15,8%
CCOC(=O)C1CCN(C2CCN(Cc3nc(-c4ccccc4)no3)CC2)CC1,1%,0,10%,1.5µM*,-9,-3%
COc1ccc(N=Cc2c(O)n(Cc3ccccc3)c(=S)[nH]c2=O)c(OC)c1,1%,17*,33%,53%,29*,1%
Cc1ccc2c(CC(=O)Nc3ccc(N4CCN(C)CC4)cc3C)coc2c1,-1%,18*,?,?,47,7%
CCOC(=O)c1cn[nH]c1NC(=S)Nc1ccc(OC)cc1,-2%,17,111%,i,1,1%
CCc1ccc(-c2ccc(SCc3ccccn3)nn2)cc1,2%,41*,104%,-33%,103*,nt
CCS(=O)(=O)c1ccc(O)c(NC(=O)NC2CCCCC2)c1,0%,12*,-1%,100%,13,-2%
